# Reference: the supplement of paper PMC7156485
# Legend:
# Settings in all cases: concentration: 10 µM; 24 h
# HCC1569 [1] = assay: cell number relative to DMSO (% of DMSO); higher = more cells (less growth inhibition / toxicity)
# In short: (§1)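 For HCC1569 and TDF cells, compounds at 10 µM were applied for 24 h at 37 °C in triplicate in 384-well plates. Cells were fixed in 3.7% formaldehyde, stained for H1.0 and with DAPI, and imaged at ×10 over six fields per well. The endpoint, H1.0 nuclear intensity or cell number, is shown as percent of the plate control using the median of replicates. Positional effects were smoothed for HCC1569 only.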
# TDF [2] = assay: as above
# In short: as §1
# TDF [3] = assay: H1.0 immunofluorescence intensity relative to DMSO (% of DMSO); higher = stronger H1.0 induction, active = 120 or more
# In short: as §1
# HCC1569 [4] = assay: H1.0 immunofluorescence intensity relative to DMSO (% of DMSO); higher = stronger H1.0 induction, active = 140 or more
# In short: as §1
# 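For H1.0 immunofluorescence intensity relative to DMSO in this document: TDF is a line of transformed human dermal fibroblasts of mesenchymal origin.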
# 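For cell number relative to DMSO in this document: TDF denotes transformed human dermal fibroblasts of mesenchymal origin.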
SMILES,cell number (HCC1569 [1]),cell number (TDF [2]),H1.0 immunofluorescence intensity (TDF [3]),H1.0 immunofluorescence intensity (HCC1569 [4])
"Clc1ccc(C(c2ccccc2Cl)C(Cl)Cl)cc1 (configuration not stated) [1-(2-Chlorophenyl)-1-(4-chlorophenyl)-2,2-dichloroethane]",96.1,106,98.3 (inactive),92.9 (inactive)
CC(O)(P(=O)([O-])O)P(=O)([O-])O [Etidronate],101,106,102 (inactive),111 (inactive)
COc1ccc2c(c1)c(CC(=O)N1CCOCC1)c(C)n2C(=O)c1ccc(Cl)cc1,102,104,94.6 (inactive),104 (inactive)
COc1cc(C(=O)OCCCN2CCCN(CCCOC(=O)c3cc(OC)c(OC)c(OC)c3)CC2)cc(OC)c1OC [Dilazep],107,93.1,103 (inactive),91.6 (inactive)
CC(C)NCC(O)COc1ccc(CC(N)=O)cc1 (racemic),109,101,93.8 (inactive),88.2 (inactive)
Nc1ncnc2c1nc(Sc1ccc(Cl)cc1)n2C1OC2COP(=O)([O-])OC2C1O.[Na+] (configuration not stated) [8-(4-Chlorophenylthio)-cAMP sodium],104,106,93.1 (inactive),85.1 (inactive)
CC(N)(Cc1ccc(O)c(O)c1)C(=O)O [L-alpha-Methyl DOPA],96.4,98.5,91.3 (inactive),86.8 (inactive)
C=C(CC)C(=O)c1ccc(OCC(=O)O)c(Cl)c1Cl [Ethacrynic Acid],100,101,95.9 (inactive),100 (inactive)
